Drawing on PubChem BioAssay, this text covers inhibition for 17 compounds.

Values without a mark were called inactive. Activity calls are given as the source filed them.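 How the source made its calls, unless noted: active means mean inhibition over 43.08%, the solvent-only control mean plus 3 SD; inactive means the rest.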

Assay [1] concerns the target Nuclear receptor coactivator 3 (Homo sapiens) (UniProt Q9Y6Q9). The assay can be described thus: NCOA3 GAL4-fusion reporter inhibition – cell-based, luminescence, quadruplicate, confirmation (AID 588792).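 Further: 0% = DMSO treated cells and 100% = gossypol at 36 µM.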 To be noted: HEK293 GAL4-SRC3 luciferase reporter, at 3.6 µM, hits give high values. Background: In a reporter assay the amount or activity of a reporter protein is the signal.

The subject of assay [2] is transactivating tegument protein VP16 (Human herpesvirus 1), Gal4-VP16 luciferase reporter. The assay can be described thus: repression of VP16-driven luciferase reporter – cell-based, luminescence, high throughput, counter-screen for SRC3 inhibitor project (AID 588794; in the data active means inhibition above about 30%). To be noted: mammalian cells, at 3.6 µM, hits give high values.
For assay [3], the target named is Nuclear receptor coactivator 1 (Homo sapiens) (UniProt Q15788). The assay can be described thus: NCOA1 GAL4-fusion reporter inhibition – cell-based, luminescence, quadruplicate, confirmation (AID 588820;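 active means mean inhibition above 46.68%, the untreated control wells mean plus 3 SD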;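 further: 0% = DMSO wells and 100% = gossypol 36 µM treated wells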). The note with it: HEK293 GAL4-SRC1 luciferase reporter, at 3.6 µM, hits give high values.
Sequence of Nuclear receptor coactivator 1 (Homo sapiens) (Q15788 whole entry, looked up, the tested form may be a part): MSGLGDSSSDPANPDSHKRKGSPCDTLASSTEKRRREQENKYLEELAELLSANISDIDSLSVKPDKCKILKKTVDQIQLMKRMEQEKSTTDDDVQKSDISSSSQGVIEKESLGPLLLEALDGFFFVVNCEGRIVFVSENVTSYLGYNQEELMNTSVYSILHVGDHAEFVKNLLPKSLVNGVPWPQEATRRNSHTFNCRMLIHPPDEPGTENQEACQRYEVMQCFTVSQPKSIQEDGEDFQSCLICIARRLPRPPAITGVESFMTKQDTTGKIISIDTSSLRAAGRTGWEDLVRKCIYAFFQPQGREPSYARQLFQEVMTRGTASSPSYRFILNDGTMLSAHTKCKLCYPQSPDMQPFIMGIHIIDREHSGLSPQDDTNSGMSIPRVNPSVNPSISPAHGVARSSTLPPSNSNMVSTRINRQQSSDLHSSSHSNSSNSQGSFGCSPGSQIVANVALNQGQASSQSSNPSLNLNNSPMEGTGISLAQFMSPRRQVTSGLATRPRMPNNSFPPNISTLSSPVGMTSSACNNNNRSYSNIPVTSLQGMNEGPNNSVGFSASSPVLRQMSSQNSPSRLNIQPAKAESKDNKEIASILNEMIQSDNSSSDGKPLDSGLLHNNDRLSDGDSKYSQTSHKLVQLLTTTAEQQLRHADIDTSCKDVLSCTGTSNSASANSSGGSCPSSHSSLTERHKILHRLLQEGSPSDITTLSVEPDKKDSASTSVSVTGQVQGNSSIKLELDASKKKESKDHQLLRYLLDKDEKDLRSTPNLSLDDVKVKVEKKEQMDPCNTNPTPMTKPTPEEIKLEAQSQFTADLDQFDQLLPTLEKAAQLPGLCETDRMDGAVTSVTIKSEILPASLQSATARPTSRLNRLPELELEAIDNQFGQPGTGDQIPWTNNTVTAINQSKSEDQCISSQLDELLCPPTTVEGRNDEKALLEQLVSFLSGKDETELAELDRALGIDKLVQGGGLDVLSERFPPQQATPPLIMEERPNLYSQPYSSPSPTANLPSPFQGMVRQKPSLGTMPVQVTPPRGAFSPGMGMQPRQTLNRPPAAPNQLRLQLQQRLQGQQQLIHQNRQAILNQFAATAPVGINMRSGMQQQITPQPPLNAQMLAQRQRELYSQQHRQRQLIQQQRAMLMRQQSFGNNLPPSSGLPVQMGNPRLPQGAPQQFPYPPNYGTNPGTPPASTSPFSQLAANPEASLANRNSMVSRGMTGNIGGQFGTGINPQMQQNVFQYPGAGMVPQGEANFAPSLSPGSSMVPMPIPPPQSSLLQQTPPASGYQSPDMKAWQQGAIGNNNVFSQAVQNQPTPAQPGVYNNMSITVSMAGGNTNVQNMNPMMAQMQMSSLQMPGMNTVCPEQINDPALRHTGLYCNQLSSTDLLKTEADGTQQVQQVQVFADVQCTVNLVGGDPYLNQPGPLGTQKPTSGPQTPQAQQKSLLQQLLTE
A short description of assay [4]: repression of VP16-driven luciferase reporter – cell-based, luminescence, high throughput, counter-screen for SRC1 inhibitor project (AID 588824; in the data active means inhibition above about 25%). To be noted: cell-based VP16 transactivation luciferase luminescence; at 3.6 µM; hits give high values.
A short description of assay [5]: StAR promoter reporter inhibitors, counter-screen for LRH-1 inverse agonist project, cell-based, luminescence, high throughput (AID 651611; in the data active means inhibition above about 28%). The note with it: StAR promoter luciferase reporter counterscreen, at 3.6 µM, hits give high values. A general note: Counterscreens check selectivity or assay interference.
Assay [6] deals with Nuclear receptor subfamily 5 group A member 2 (Homo sapiens) (UniProt O00482). Put plainly: NR5A2 activity suppression in reporter cells – cell-based, luminescence, confirmation (AID 651613; in the data active means inhibition above about 42%;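 further: HEK293T cells co-transfected with LRH-1 and StAR promoter luciferase reporter; 0% = vehicle wells and 100% = parental cells lacking receptor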). The note with it: cell-based LRH-1 luciferase reporter, inverse agonism; at 3.6 µM; hits give high values.
Sequence of Nuclear receptor subfamily 5 group A member 2 (Homo sapiens) (O00482 whole entry, looked up): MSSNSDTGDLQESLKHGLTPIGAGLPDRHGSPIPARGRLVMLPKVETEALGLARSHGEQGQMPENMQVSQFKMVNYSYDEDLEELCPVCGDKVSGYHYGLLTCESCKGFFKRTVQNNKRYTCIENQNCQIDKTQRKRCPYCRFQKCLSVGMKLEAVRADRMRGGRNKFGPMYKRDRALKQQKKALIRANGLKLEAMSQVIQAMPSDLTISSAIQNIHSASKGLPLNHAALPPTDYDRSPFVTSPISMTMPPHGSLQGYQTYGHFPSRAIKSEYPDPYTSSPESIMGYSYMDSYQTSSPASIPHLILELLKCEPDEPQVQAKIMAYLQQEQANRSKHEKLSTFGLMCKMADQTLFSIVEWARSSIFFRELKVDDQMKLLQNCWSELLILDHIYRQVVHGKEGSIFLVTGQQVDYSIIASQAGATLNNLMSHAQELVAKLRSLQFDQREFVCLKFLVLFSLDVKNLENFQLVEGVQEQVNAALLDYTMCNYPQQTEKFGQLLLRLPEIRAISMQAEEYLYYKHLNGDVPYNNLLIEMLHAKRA
The target in assay [7] is Steroidogenic factor 1 (Homo sapiens) (UniProt Q13285). The assay can be described thus: inverse agonism at SF1 nuclear receptor – cell-based, luminescence, high throughput, counter-screen for LRH-1 inverse agonist project (AID 651614; in the data active means inhibition above about 44%;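 further: cells cotransfected with StAR promoter reporter and SF1 expression vector; 0% = vehicle on cells with receptor and 100% = vehicle on cells lacking receptor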). The note with it: cell-based SF1 luciferase reporter, at 3.6 µM, hits give high values.
Sequence of Steroidogenic factor 1 (Homo sapiens) (Q13285 whole entry, looked up, the tested form may be a part): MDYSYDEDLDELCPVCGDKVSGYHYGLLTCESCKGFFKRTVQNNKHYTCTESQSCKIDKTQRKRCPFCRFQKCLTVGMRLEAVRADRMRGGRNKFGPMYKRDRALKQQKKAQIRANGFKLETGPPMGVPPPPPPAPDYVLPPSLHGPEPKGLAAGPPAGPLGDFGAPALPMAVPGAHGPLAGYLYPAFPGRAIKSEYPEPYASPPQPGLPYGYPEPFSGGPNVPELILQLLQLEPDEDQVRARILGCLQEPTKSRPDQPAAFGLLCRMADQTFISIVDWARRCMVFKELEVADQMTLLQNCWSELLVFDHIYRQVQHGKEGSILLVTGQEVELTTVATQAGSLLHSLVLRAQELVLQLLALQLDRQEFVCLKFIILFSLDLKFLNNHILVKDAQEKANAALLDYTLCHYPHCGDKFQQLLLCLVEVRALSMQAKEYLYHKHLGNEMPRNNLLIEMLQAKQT
Assay [8] is described as follows: compounds suppressing VP16-driven luciferase signal – cell-based, luminescence, high throughput, counter-screen for LRH-1 inverse agonist project (AID 651615; in the data active means inhibition above about 33%). To be noted: Gal4-VP16 luciferase reporter cells, at 3.6 µM, hits give high values.

Sequence of Nuclear receptor coactivator 3 (Homo sapiens) (Q9Y6Q9 whole entry, looked up, the tested form may be a part): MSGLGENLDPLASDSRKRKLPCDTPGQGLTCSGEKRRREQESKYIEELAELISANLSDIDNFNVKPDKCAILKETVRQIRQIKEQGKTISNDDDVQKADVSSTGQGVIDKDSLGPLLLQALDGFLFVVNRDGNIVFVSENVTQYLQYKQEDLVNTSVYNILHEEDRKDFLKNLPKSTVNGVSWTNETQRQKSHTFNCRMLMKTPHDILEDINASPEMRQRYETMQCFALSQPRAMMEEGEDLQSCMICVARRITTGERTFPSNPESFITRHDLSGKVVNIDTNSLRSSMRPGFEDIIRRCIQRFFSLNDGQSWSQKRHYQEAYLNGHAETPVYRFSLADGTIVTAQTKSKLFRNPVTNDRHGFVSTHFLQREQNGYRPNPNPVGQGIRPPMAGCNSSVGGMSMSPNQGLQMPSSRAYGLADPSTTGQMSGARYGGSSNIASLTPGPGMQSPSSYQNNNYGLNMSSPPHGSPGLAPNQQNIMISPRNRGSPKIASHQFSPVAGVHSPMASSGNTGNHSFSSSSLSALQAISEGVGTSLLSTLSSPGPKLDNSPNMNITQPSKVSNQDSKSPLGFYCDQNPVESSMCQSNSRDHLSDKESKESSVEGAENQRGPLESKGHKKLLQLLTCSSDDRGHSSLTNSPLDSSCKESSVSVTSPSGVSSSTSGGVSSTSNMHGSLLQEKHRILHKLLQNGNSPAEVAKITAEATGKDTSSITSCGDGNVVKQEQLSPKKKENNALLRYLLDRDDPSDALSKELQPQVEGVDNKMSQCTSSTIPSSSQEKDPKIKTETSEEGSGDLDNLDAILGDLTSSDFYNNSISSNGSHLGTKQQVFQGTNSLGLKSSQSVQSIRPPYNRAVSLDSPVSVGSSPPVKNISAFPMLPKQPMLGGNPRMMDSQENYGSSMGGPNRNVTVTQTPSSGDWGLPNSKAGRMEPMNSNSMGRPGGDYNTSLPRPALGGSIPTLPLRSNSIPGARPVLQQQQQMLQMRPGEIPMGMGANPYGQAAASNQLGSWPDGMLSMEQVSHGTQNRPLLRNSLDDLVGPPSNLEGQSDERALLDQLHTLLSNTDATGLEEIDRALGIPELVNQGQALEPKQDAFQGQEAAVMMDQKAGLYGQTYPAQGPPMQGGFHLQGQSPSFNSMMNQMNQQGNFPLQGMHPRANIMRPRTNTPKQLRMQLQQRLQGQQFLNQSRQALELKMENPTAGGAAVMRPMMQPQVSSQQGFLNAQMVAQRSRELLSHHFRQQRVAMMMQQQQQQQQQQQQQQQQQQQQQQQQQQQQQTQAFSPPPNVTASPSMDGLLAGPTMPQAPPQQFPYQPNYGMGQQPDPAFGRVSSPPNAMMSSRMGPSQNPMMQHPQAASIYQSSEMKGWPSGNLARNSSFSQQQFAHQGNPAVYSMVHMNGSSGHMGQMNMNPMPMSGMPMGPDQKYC

What is called inhibition is the drop in the measured response relative to a control, in per cent. As to `NC(=O)c1cc([N+](=O)[O-])ccc1NCc1ccc(O)cc1`, the inhibition was 25.3% in assay [1]; 43.5% (active) in assay [2]; 1.01% in assay [3]; 30% (active) in assay [4]; 48.6% (active) in assay [5]; 63.8% (active) in assay [6]. Besides, the inhibition was 67.8% (active) in assay [7] and 66.9% (active) in assay [8].

Regarding `CC[n+]1ccccc1/C=C1\Sc2ccc(C)cc2N1C`, the inhibition is 25.7% in assay [1]; 64.6% (active) in assay [2]; 23.8% in assay [3]; 67.7% (active) in assay [4]; 40% (active) in assay [5]; 75.7% (active) in assay [6]. Besides, the results for the inhibition in assay [7] and in assay [8] were 70.3% (active) and 74.5% (active), respectively.

As to `COc1ccc(NC(=O)c2cc(-c3cc(Cl)ccc3OC)n[nH]2)cc1OC`, the inhibition in assay [1] was 27.4%; in assay [2], 51.2% (active); in assay [3], 19.2%; in assay [4] it was 44% (active); in assay [5] it was 38.9% (active); in assay [6] it was 47.8% (active). The inhibition in assay [7] was 61.2% (active); in assay [8], 57.8% (active).

In the case of `CC1CN(S(=O)(=O)c2ccc(C(=O)NCCCn3ccnc3)cc2)CC(C)O1` (stereo unspecified), the inhibition in assay [1] was 87.8% (active); in assay [2], 47.5% (active); in assay [3], 67.9% (active); in assay [4], 30.4% (active); in assay [5], 87.1% (active); in assay [6] it was 99.2% (active). Moreover, the inhibition in assay [7] is 95.5% (active); in assay [8], 81.1% (active).

On to `c1ccc(-c2nn(-c3ccccc3)[n+](-c3ccccc3)n2)cc1`, for which the inhibition was 20.3% in assay [1]; 14.7% in assay [2]; -0.24% in assay [3]; 15.6% in assay [4]; 23.8% in assay [5]; 43.8% (active) in assay [6]. Also, the inhibition in assay [7] is 46% (active); in assay [8] it was 48.5% (active).

With `O=C(Nc1ccc(S(=O)(=O)N2CCCC2)cc1)c1ccc(CN2CCc3ccccc3C2)cc1`, the inhibition in assay [1] was 28.1%; in assay [2], 56.4% (active); in assay [3], 8.79%; in assay [4], 56.9% (active); in assay [5], 51.4% (active); in assay [6], 74.5% (active). In addition, the inhibition in assay [7] is 75.2% (active); in assay [8], 68.7% (active).

For the compound `Cc1c(P(=S)(c2ccccc2)c2ccccc2)[n+]2ccccc2n1C/C=C/c1ccccc1`, the inhibition is 20.6% in assay [1]; 36.9% (active) in assay [2]; 26% in assay [3]; 54.4% (active) in assay [4]; 44.7% (active) in assay [5]; 90.6% (active) in assay [6]. In addition, the inhibition in assay [7] was 51.4% (active); in assay [8], 60.5% (active).

Take `O=C(CSc1nc2sc3c(c2c(=O)n1-c1ccccc1)CCCC3)NCc1ccco1`: the inhibition in assay [1] is 7.86%; in assay [2] it was -11.9%; in assay [3], 4.53%; in assay [4], -16.3%; in assay [5], 8.53%; in assay [6], 15.3%. The inhibition is 10.7% in assay [7] and 3.41% in assay [8].

In the case of `Nc1cc2c3c(cccc3c1)C(=O)N(CCN1CCCC1)C2=O`, the inhibition in assay [1] was 16.8%; in assay [2], 40.7% (active); in assay [3], 38.9%; in assay [4] it was 46.9% (active); in assay [5], 60.5% (active); in assay [6], 66.6% (active). For the same compound, the values for the inhibition in assay [7] and in assay [8] were 61.6% (active) and 69.9% (active), respectively.

Take `Cc1ccc(/C=C/C(=O)c2c(C)cc(C)[nH]c2=O)cc1`: the inhibition in assay [1] is 46.8% (active); in assay [2], 40% (active); in assay [3], 47% (active); in assay [4], 46.4% (active); in assay [5] it was 35.3% (active); in assay [6] it was 42.8% (active). Further, the inhibition in assay [7] is 50.4% (active); in assay [8], 60.4% (active).

On to `Cc1sc(NC(=O)/C=C/c2ccc3c(c2)OCO3)nc1-c1ccccc1`, for which the inhibition in assay [1] is 24.4%; in assay [2], 59.1% (active); in assay [3], 32.1%; in assay [4], 57.7% (active); in assay [5], 42.9% (active); in assay [6], 74.9% (active). For the same compound, the inhibition was 74.1% (active) in assay [7] and 70.9% (active) in assay [8].

For `CN(C)CCOc1ccc2c(c1)C(=O)C(=Cc1ncc([N+](=O)[O-])n1C)C2`, the inhibition is 54.2% (active) in assay [1]; 35.2% (active) in assay [2]; 43% in assay [3]; 27% (active) in assay [4]; 68.6% (active) in assay [5]; 88.4% (active) in assay [6]. Further, the inhibition in assay [7] is 73.7% (active); in assay [8] it was 51.6% (active).

For the compound `Cc1ccc(-n2c(-c3ccc(Br)cc3)c[n+]3c2CCc2ccc4cccnc4c2-3)cc1`, the inhibition is 89.4% (active) in assay [1]; 86.1% (active) in assay [2]; 74.8% (active) in assay [3]; 87.5% (active) in assay [4]; 83.8% (active) in assay [5]; 111% (active) in assay [6]. Further, the inhibition was 95.8% (active) in assay [7] and 96.3% (active) in assay [8].

As to `COC(C(=O)C(O)C(C)O)C1Cc2cc3cc(OC4CC(OC5CC(O)C(O)C(C)O5)C(O)C(C)O4)c(C)c(O)c3c(O)c2C(=O)C1OC1CC(OC2CC(OC3CC(O)C(OC)C(C)O3)C(O)C(C)O2)C(O)C(C)O1` (stereo unspecified), the inhibition in assay [1] was 93.6% (active); in assay [2], 93.9% (active); in assay [3] it was 78% (active); in assay [4], 92.2% (active); in assay [5], 93.6% (active); in assay [6] it was 109% (active). Also, the results for the inhibition in assay [7] and in assay [8] were 97.2% (active) and 99.4% (active), respectively.

On to `COc1cccc(Cn2c(NCc3cccnc3)nc3c2c(=O)n(C)c(=O)n3C)c1`, for which the inhibition in assay [1] is 50.8% (active); in assay [2], 41.3% (active); in assay [3] it was 58.1% (active); in assay [4], 38% (active); in assay [5], 59.4% (active); in assay [6] it was 55.5% (active). Moreover, the values for the inhibition in assay [7] and in assay [8] were 50.3% (active) and 62.8% (active), respectively.

With `CC(=NNC(=S)Nc1ccccc1)c1ccccn1`, the inhibition in assay [1] was 41%; in assay [2], 70.5% (active); in assay [3], -15.4%; in assay [4] it was 67.8% (active); in assay [5], 78.3% (active); in assay [6], 101% (active). For the same compound, the inhibition in assay [7] was 90% (active); in assay [8], 85.6% (active).

On to `CCOc1ccc(-n2c(-c3ccc(OC)cc3)c[n+]3c2CCCCC3)cc1`, for which the inhibition was 46.6% (active) in assay [1]; 67.5% (active) in assay [2]; 36.2% in assay [3]; 63.9% (active) in assay [4]; 52.9% (active) in assay [5]; 109% (active) in assay [6]. For the same compound, the inhibition in assay [7] was 83.9% (active); in assay [8] it was 90.3% (active).
